CYP2C19 activ: activators of human cytochrome P450 2C19 | P33261 | recombinant CYP2C19, luciferin-H EGE luminescence; stronger effect = higher value; 0 = fully inhibited enzyme, 1 = untreated enzyme | activation factor at 5 µM | 96,000 tested, under 10 active | AID 1025;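 active means activation factor of at least 2 at 5 µM in the primary screen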;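 further: 0 = wells with 2.5 mM tranylcypromine and 1 = vehicle-only wells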
CYP2C9 inh: blocks human cytochrome P450 2C9; P11712; CYP2C9 Supersomes, luciferin-H conversion, luminescence; inhibition, % at 5 µM; 20% of 96,000 active; AID 777;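 active means blocking of liver enzyme CYP2C9 beyond about 50% at 5 µM, limit read from the data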
Target sequence (P11712 whole entry, looked up): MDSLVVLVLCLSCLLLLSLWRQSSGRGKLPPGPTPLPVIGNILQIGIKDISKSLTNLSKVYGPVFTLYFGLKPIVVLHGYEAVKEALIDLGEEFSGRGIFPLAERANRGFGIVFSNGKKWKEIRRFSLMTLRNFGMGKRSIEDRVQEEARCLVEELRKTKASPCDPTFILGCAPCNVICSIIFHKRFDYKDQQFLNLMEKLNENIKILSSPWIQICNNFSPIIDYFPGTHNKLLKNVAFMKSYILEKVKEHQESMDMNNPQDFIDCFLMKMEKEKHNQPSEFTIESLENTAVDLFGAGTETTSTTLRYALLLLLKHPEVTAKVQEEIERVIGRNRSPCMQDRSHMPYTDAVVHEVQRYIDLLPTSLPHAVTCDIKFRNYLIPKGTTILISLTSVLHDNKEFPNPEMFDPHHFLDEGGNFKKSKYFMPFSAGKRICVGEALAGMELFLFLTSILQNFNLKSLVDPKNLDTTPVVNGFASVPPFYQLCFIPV
CYP2C9 activ: activators of human CYP2C9; P11712; recombinant CYP2C9, luciferin-H conversion, luminescence; stronger effect = higher value; factor 1 = untreated enzyme, 0 = blocked; activation factor at 5 µM; 1.4% of 96,000 active; AID 1024;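 active means activation factor of 2 or more for CYP2C9 at a 5 µM dose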;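 further: 0 = sulfaphenazole-blocked wells and 1 = vehicle-only wells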
CYP2C19 inhib: inhibitors of human CYP2C19. P33261. AID 778. inhibition, % at 5 µM. 21% of 96,000 active. CYP2C19 Supersomes, luciferin-H EGE luminescence, 30 min;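 active means CYP2C19 inhibition above a set limit at 5 µM in the primary screen, cut at about 50% in these data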;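 further: plate controls were negative control wells for no effect and 2.5 mM tranylcypromine positive control for full effect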
Mac1 fbg inh: blocks human CD11b/CD18 adhesion to fibrinogen. 0.54% of 93,000 active. inhibition, % at 10 µM. K562 CD11b/CD18 adhesion to fibrinogen, ATPlite luminescence; Mn2+ added to activate the integrin. P05107+P11215;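 active means primary inhibition of 50% or more at 10 µM, then 40% or more on retest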
CD11b adhes enh: enhancers of human CD11b/CD18 binding to fibrinogen; P05107+P11215; K562 CD11b/CD18 adhesion to fibrinogen, ATPlite luminescence; activation, % at 10 µM; 0.07% of 93,000 active;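 active means 10 µM primary screen giving 50% or more activity, confirmed by 40% or more on retest at that dose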
Starred values were filed as active, the others as inactive; · = not tested or not shown. Rows were chosen to be rich in hits. Some 28% of all compounds tested hit in one or more screens of this group.

SMILES	CYP2C19 activ	CYP2C9 inh	CYP2C9 activ	CYP2C19 inhib	Mac1 fbg inh	CD11b adhes enh
NC(=O)CSc1nnc(-c2ccoc2)o1	1.1	-22	1.2	-6	-7	0
O=c1c2[nH]c3ccc(F)cc3c2ncn1CCCn1ccnc1	0.4	80*	0.2	64*	-13	3
COc1cc(-c2nnc(SCC3(c4ccccc4)OCCO3)o2)cc(OC)c1OC	0.2	-65	1.6	76*	19	0
COCCn1c(C)cc(C(=O)COC(=O)CCc2ccc(S(=O)(=O)N3CCOCC3)cc2)c1C	1	-6	1.1	0	12	1
C=CCn1c(=N)c(C(=O)NCCCOC)cc2c(=O)n3cc(C)ccc3nc21	1	11	0.9	-2	0	-2
COc1ccc(-c2noc(CSc3nc4sc(C)c(C)c4c(=O)n3-c3ccccc3)n2)cc1OC	1	27	0.7	-2	-23	0
Fc1ccc(CSc2nnc(-c3cnccn3)n2Cc2ccco2)cc1	0.3	77*	0.2	70*	-6	0
Cn1ccnc1SCC(=O)Nc1ccc(Oc2ccccc2)cc1	0.1	71*	0.3	88*	8	2
CCCN1CCC(NC(=O)Nc2ccccc2C(=O)OC)CC1	1	6	0.9	-4	-4	0
COc1cccc(/C(O)=C2/C(=O)C(=O)N(c3cc(C)on3)C2c2cccs2)c1 (stereo unspecified)	1	14	0.9	-2	·	·
O=C(NCCCN1CCOCC1)c1ccccc1	1.1	11	0.9	-7	-9	-2
Cc1nn(C)cc1/C=N/NC(=O)C(C)(C)Oc1ccc(Cl)cc1	0.8	28	0.7	18	-4	-1
C=CCOC(=O)CC(NC(=O)c1ccccc1)c1ccccc1 (stereo unspecified)	0	94*	0.1	96*	-9	4
COc1ccc2nc(SCC(=O)NC(C)(C)C)[nH]c2c1	0.2	66*	0.3	85*	2	-3
Clc1ccc(CN2CCCCCCC2)cc1Cl	0.2	-6	1.1	85*	2	-2
CN(C)c1ccc(C2CC(=O)NC3=C2C(=O)CC(C)(C)C3)cc1 (stereo unspecified)	0.4	8	0.9	61*	2	-2
O=C(C1CCC1)N(CCc1ccccc1)Cc1nc2ccccc2c(=O)[nH]1	0.4	85*	0.1	64*	64	-1
CCOC(=O)/C=c1\s/c(=C\c2ccc3c(c2)OCCO3)c(=O)n1CC(=O)NCC1CCCO1 (stereo unspecified)	0.3	58*	0.4	73*	15	5
O=C1C2C(c3ccccc3)C=CC(c3ccccc3)C2C(=O)N1C1CCCCC1 (stereo unspecified)	1.2	80*	0.2	-18	7	2
CCN1C(=O)N(CN2CCOCC2)C2C1N(CN1CCOCC1)C(=O)N2CC (stereo unspecified)	1	14	0.9	0	-11	3
CC(=O)Nc1ccc(S(=O)(=O)N2CCCCC2c2cccnc2)cc1 (stereo unspecified)	0.8	17	0.8	16	-17	4
Cc1noc(C)c1S(=O)(=O)N(CC(=O)NCc1ccc2c(c1)OCO2)c1ccc(C(C)C)cc1	0.4	14	0.9	63*	0	-1
CCOC(=O)C1CCN(C(=O)CSCc2nc(-c3ccc(OCC)cc3)oc2C)CC1	0.5	81*	0.2	54*	26	2
COc1ccc(-c2nnc3ccc(SCC(=O)N4CCCCCC4)nn23)cc1OC	1	27	0.7	4	-30	0
O=C(/C=C/c1ccc(OCc2ccccc2)c(OCc2ccccc2)c1)c1cccnc1	·	·	·	·	0	0
SMILES	CYP2C19 activ	CYP2C9 inh	CYP2C9 activ	CYP2C19 inhib	Mac1 fbg inh	CD11b adhes enh
CCCn1c(SCC(=O)NC(=O)Nc2ccc(C)cc2C)n[nH]c1=O	0.8	19	0.8	19	32	4
N#CC1=C(N)N(c2ccc(Br)cc2)C2=C(C(=O)CCC2)C1c1cccnc1 (stereo unspecified)	0.8	52*	0.5	21	5	-3
Cc1cc2c(s1)CCCCC(=O)N2	0.9	-17	1.2	5	·	·
Cc1nc(-c2ccccc2)cc(N2CCCC2)n1	0.5	30	0.7	51*	10	6
COc1cc(NC(=O)C(C)Oc2ccccc2)cc(OC)c1 (stereo unspecified)	0.1	79*	0.2	86*	-20	-2
CCCCCCCOC(=O)C1=C(C)Nc2ncnn2C1c1cccs1 (stereo unspecified)	0.3	64*	0.4	74*	21	-2
Cn1nnnc1SCc1nnc(-c2ccc(F)cc2)o1	1.2	-25	1.3	-16	6	1
CN(C)S(=O)(=O)Nc1ccc(NS(=O)(=O)N(C)C)c(S(=O)(=O)c2ccccc2)c1	1.1	36	0.6	-7	-12	-5
CCOC(=O)CNC1CC(=O)N(c2cccc(Cl)c2)C1=O (stereo unspecified)	0.9	9	0.9	14	-30	-6
CCOC(=O)c1c(NC(C)=O)sc2c1CCCNC2=O	1	-13	1.1	-2	-5	5
CCOC(=O)C1CCCN(c2nc3ccccc3nc2C(C#N)C(=O)NCc2ccccc2)C1 (stereo unspecified)	0.7	62*	0.4	28	-30	6
CCn1c(=O)cc(SCC(=O)NCc2ccc(C)o2)c2ccccc21	0.7	-100	2*	32	-16	-2
Cc1nnc(SCCC(=O)Nc2ccc(F)cc2)s1	0.8	-1	1	17	10	-2
C=CCc1cc(C=O)cc(OC)c1OCc1c(Cl)cccc1Cl	0.9	39	0.6	7	·	·
COc1cc(/C=N/NC(=S)Nc2cccc(Cl)c2C)ccc1OCC(=O)N1CC(C)OC(C)C1 (stereo unspecified)	·	·	·	·	30	9
Cn1c2c(c(=O)n(C)c1=O)C(c1cc3c(cc1Br)OCO3)CC(=O)N2 (stereo unspecified)	1.1	-2	1	-14	5	-9
O=C(Nc1cnc2ccccc2c1)C1COc2ccccc2O1 (stereo unspecified)	0.1	54*	0.5	90*	-5	0
CCOC(=O)N1CCC(NC(=O)C2CCCN(C(=O)N3CCOc4ccccc43)C2)CC1 (stereo unspecified)	0.8	80*	0.2	16	0	1
CCOC(=O)C(NC(=O)c1ccccc1)(N1CCOCC1)C(F)(F)F (stereo unspecified)	0.9	-5	1.1	13	-2	0
Cc1ccc(C(=O)NCc2ccco2)cc1S(=O)(=O)N1CCOCC1	1	4	1	-3	·	·
COc1cc(S(=O)(=O)N(Cc2cccs2)CC2CCCO2)ccc1-n1cnnn1 (stereo unspecified)	0.5	31	0.7	47	-4	0
CCCS(=O)(=O)N1CCC(C(=O)NCC2CCCO2)CC1 (stereo unspecified)	1	-4	1	-4	-5	-3
Nc1nc(NC(=O)c2cccnc2)nn1-c1ccccc1	0.9	3	1	13	6	0
Cc1[nH]nc2c1-c1nc3ccccc3nc1C(C)(C)C2	0.3	38	0.6	68*	0	-2
